From PubChem BioAssay AID1745853 (National Center for Advancing Translational Sciences (NCATS), 2022)
About 970 (3.9%) of roughly 25,000 compounds were called active. Roughly 8% stayed inconclusive and do not appear here. The rule behind the calls is not given here. Only a selection was taken, and actives are over-represented in it overall.

What was measured:
Experiment in all cases: Primary Screen for Target Class Profiling of Small Molecule Inhibitors of Methyltransferases
[1] = target: Catechol O-methyltransferase (Homo sapiens) (UniProt P21964); details: purified enzyme, MTase-Glo SAH luminescence; at 40 µM; stronger effect = lower value
Chain of Catechol O-methyltransferase (Homo sapiens) (P21964 whole entry, looked up): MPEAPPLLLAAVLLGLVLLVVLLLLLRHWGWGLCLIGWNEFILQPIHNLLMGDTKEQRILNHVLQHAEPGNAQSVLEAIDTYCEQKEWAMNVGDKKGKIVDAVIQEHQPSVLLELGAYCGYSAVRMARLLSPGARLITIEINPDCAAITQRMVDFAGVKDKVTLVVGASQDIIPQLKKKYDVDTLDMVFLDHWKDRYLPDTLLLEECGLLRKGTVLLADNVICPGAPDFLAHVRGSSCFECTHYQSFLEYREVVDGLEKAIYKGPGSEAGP
Source text: (§1) PI: Matthew D. Hall Ph.D. and Quinlin M. Hanson Ph.D.
(§2) National Center for Advancing Translational Sciences (NCATS)
(§3) National Institute of Health (NIH), Rockville, MD
(§4) Target class profiling (TCP) is a chemical biology approach amenable to investigating understudied biological targets. TCP is achieved by developing a generalizable assay platform and applying it to screen a curated set of compound libraries against representative members of a target class. Small molecule methyltransferases (SMMTase) are a subclass of methyltransferase that act on metabolites to modulate signaling pathways, metabolize xenobiotics, or balance the available methyl pool. We screened four curated libraries totaling 27,574 unique compounds against the SMMTases nicotinamide N-methyltransferase (NNMT), phenylethanolamine N-methyltransferase (PNMT), histamine N-methyltransferase (HNMT), glycine N-methyltransferase (GNMT), catechol O-methyltransferase (COMT), and guanidinoacetate N-methyltransferase (GAMT). The data generated by this TCP can be leveraged for informed tool molecule development. For example, in the associated publication we identified a chemotype of HNMT-selective inhibitors. Additionally, we identified a putative SMMTase-selective inhibitor with potential as a tool molecule for studying broader methyltransferase biology.
(§5) High-through put screening assays were developed at the National Center for Advancing Translational Science (NCATS) for the enzymes NNMT, PNMT, HNMT, GNMT, COMT, and GAMT. Enzymatic activity was measured as a function of SAM cofactor conversion using the MTase Glo kit (Promega) for all enzymes. All assays were performed in 1536-well format with substrates and SAM concentrations at KM values. Enzyme concentration and assay timing were optimized for 10-20% SAM conversion. Initial screening of 27,574 compounds was done as single-point assays using the highest compound concentration (40 uM). […] These compounds were replated in 11-point dose response and assayed against NNMT, PNMT, HNMT, GNMT, COMT, GAMT, and a counter-assay. The IC50 and efficacy (maximal response) values were determined for each dose-response curve. These values are also accounted for in the area under the curve (AUC) values.
(§6) PROTOCOL TABLE (as described by Inglese J, Shamu CE and Guy RK. 2007)
(§7) SEQUENCE No. (e.g., 1, 2, 3, etc.); […] (e.g., Cells, Incubation, Reagent, etc.); VALUE; DESCRIPTION.
(§8) 1; Reagent; 2 uL; SMMTase Enzyme (2x) in reaction buffer, columns 1- 48.
(§9) 2; Reagent; 1 uL; SAM (4x) in reaction buffer, columns 1-48.
(§10) 3; Controls; 23 nL; DMSO in column 4; sinefungin in DMSO (0 uM - 40 uM) in 7-point 1:2 dilution series (n = 2) in column 2.
(§11) 4; Compounds; 23 nL; Columns 5-48.
(§12) 5; Reagent; 1 uL; Substrate (4x) in reaction buffer, columns 2-48.
(§13) 6; Time; 20-30 min; Incubation.
(§14) 7; Reagent; 1 uL; MTase-Glo reagent (5X), columns 1-48.
(§15) 8; Time; 30 min; Incubation.
(§16) 9; Reagent; 5 uL; MTase-Glo Detection reagent, columns 1-48.
(§17) 10; Time; 30 min; Incubation, luminescence evolution.
(§18) 11; Detection; Luminescence; ViewLux uHTS Microplate Imager (PerkinElmer).
(§19) NOTES (numbers refer to Sequence numbers above)
(§20) 1, 2, 5. White Medium Binding Greiner 1536-well plates (Cat #789175-F, Greiner Bio-One, Monroe, NC); Reaction buffer: 50 mM Tris, pH 8.0, 3 mM MgCl2, 1 mM EDTA, 50 mM NaCl, 1 mM DTT, and 0.1 mg/mL BSA. Evaporation was prevented by covering assay plates with metal lids containing holes to allow gas diffusion.
(§21) 1. Six SMMTase were profiled: HNMT, GNMT, PNMT, COMT, NNMT, GAMT
(§22) 5. The corresponding substrate was used for each enzyme: HNMT - 5.3 uM Histamine; GNMT - >500 uM Glycine; PNMT - 16.2 uM Norephinephrine; COMT - 13.7 uM Norephinephrine; NNMT - 3.8 uM Nicotinamide; GAMT - 2.5 uM Guanidinoacetate.6, 8, 10. Room temperature
(§23) 6. Final reaction conditions: 10 nM COMT, 5 uM SAM, 15 uM norepinephrine, 50 mM Tris, pH 8.0, 3 mM MgCl2, 1 mM EDTA, 50 mM NaCl, 1 mM DTT, and 0.1 mg/mL BSA; refer to tables 2 and S1 for specific timing.
8. […]

[2] = target: Glycine N-methyltransferase (Homo sapiens) (UniProt Q14749); details: purified enzyme, MTase-Glo SAH luminescence; measured here: GNMT inhibition; at 40 µM; stronger effect = lower value
Chain of Glycine N-methyltransferase (Homo sapiens) (Q14749 whole entry, looked up): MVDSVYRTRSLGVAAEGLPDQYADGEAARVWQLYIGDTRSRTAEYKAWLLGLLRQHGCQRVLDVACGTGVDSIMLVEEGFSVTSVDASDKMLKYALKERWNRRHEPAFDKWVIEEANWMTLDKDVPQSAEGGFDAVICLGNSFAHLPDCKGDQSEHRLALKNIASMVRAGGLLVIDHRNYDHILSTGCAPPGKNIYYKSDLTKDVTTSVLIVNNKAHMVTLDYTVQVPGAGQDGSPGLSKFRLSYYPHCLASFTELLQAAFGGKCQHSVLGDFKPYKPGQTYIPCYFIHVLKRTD
Source text: as §1, §2, §3, §4, §5, §6, §7, §8, §9, §10, §11, §12, §13, §14, §15, §16, §17, §18, §19, §20, §21, §22, §23
8. […]

[3] = target: Guanidinoacetate N-methyltransferase (Homo sapiens) (UniProt Q14353); details: purified enzyme, MTase-Glo SAH luminescence; measured here: GAMT inhibition; at 40 µM; stronger effect = lower value
Source text: as §1, §2, §3, §4, §5, §6, §7, §8, §9, §10, §11, §12, §13, §14, §15, §16, §17, §18, §19, §20, §21, §22, §23
8. […]

[4] = target: Histamine N-methyltransferase (Homo sapiens) (UniProt P50135); details: purified enzyme, MTase-Glo SAH luminescence; measured here: HNMT inhibition; at 40 µM; stronger effect = lower value
Chain of Histamine N-methyltransferase (Homo sapiens) (P50135 whole entry, looked up): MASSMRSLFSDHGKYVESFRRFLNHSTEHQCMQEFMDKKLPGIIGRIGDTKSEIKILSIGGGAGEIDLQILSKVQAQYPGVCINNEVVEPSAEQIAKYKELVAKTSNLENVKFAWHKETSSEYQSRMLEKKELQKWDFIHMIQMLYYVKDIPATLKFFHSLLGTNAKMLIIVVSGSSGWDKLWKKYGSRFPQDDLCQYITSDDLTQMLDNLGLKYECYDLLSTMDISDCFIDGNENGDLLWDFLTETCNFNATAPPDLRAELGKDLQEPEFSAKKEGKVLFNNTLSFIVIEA
Source text: as §1, §2, §3, §4, §5, §6, §7, §8, §9, §10, §11, §12, §13, §14, §15, §16, §17, §18, §19, §20, §21, §22, §23
8. […]

[5] = target: Nicotinamide N-methyltransferase (Homo sapiens) (UniProt P40261); details: purified enzyme, MTase-Glo SAH luminescence; measured here: NNMT inhibition; at 40 µM; stronger effect = lower value
Chain of Nicotinamide N-methyltransferase (Homo sapiens) (P40261 whole entry, looked up): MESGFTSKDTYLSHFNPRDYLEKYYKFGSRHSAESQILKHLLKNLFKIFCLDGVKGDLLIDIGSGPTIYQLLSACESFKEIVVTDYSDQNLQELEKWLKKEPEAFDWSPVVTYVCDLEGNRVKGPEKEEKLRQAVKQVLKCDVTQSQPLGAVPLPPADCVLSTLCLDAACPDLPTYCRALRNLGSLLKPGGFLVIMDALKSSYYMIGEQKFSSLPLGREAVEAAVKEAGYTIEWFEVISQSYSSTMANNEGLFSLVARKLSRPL
Source text: as §1, §2, §3, §4, §5, §6, §7, §8, §9, §10, §11, §12, §13, §14, §15, §16, §17, §18, §19, §20, §21, §22, §23
8. […]

[6] = target: Phenylethanolamine N-methyltransferase (Homo sapiens) (UniProt P11086); details: purified enzyme, MTase-Glo SAH luminescence; measured here: PNMT inhibition; at 40 µM; stronger effect = lower value
Chain of Phenylethanolamine N-methyltransferase (Homo sapiens) (P11086 whole entry, looked up): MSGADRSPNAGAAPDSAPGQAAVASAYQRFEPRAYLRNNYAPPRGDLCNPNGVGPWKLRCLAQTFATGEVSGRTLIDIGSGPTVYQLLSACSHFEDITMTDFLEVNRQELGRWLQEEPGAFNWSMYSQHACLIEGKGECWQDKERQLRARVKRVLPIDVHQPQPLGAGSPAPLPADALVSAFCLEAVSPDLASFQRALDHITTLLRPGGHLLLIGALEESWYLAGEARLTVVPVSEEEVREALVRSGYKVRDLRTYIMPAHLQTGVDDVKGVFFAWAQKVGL
Source text: as §1, §2, §3, §4, §5, §6, §7, §8, §9, §10, §11, §12, §13, §14, §15, §16, §17, §18, §19, §20, §21, §22, §23
8. […]
% is set by controls: 0 for no effect and ±100 for the full control effect.

Row | Structure (SMILES) | activity change, negative = inhibition [1] | activity change, negative = inhibition [2] [%] | activity change, negative = inhibition [3] [%] | activity change, negative = inhibition [4] [%] | activity change, negative = inhibition [5] [%] | activity change, negative = inhibition [6] [%]
1 | CCc1ccc(C2c3cccn3-c3ccccc3CN2C(=O)Nc2cc(C)cc(C)c2)cc1 (stereo not given) | 5.19% (inactive) | 9.8 | 0.9 | 2.8 | 4.04 | 7.84
2 | NCC(O)c1ccc(O)cc1 (stereo not given) | 3.68% (active) | -1.52 | 3.17 | -74.4 | -9.18 | 11.4
3 | CN(C)c1ccc(C2c3cccn3-c3ccccc3CN2C(=O)Nc2ccccc2)cc1 (stereo not given) | -1.13% (inactive) | 1.96 | -0.001 | -8 | -4.78 | -1.52
4 | CCc1ccccc1NC(=O)N1Cc2ccccc2-n2cccc2C1c1ccccc1Cl (stereo not given) | -0.522% (inactive) | 4.4 | 3.52 | -2.61 | 1.65 | 1.03
5 | C[C@H]1O[C@@H](O[C@H]2CC[C@]3(CO)C4CC[C@]5(C)[C@@H](C6=CC(=O)OC6)CC[C@]5(O)[C@@H]4CC[C@H]3C2)[C@H](O)[C@H](O)[C@@H]1O[C@@H]1O[C@H](CO)[C@@H](O)[C@H](O)[C@H]1O (stereo not given in full) | -91.7% (active) | -5.56 | -4.58 | -5.35 | -16 | 0.37
6 | COC1CC(O[C@H]2CC[C@@]3(C)C(CCC4C3CC[C@]3(C)[C@@H](C5=CC(=O)OC5)CC[C@]43O)C2)OC(C)C1O (stereo not given in full) | -9.86% (inactive) | -6.87 | -29.4 | 1.18 | -27.7 | -12.7
7 | CC(=O)Nc1ccc(-c2ccc3n(c2=O)C[C@H]2C[C@@H]3CN(C3CCN(C)CC3)C2)cc1 | -5.08% (inactive) | -3.31 | -2.09 | -19.5 | -9.65 | 8.92
8 | COc1cccc([C@H]2CN(c3cc(C)nc(N)n3)[C@@H]3C4CCN(CC4)[C@H]23)c1 | -2.54% (inactive) | -5.12 | -8.6 | -24.3 | -8.14 | -9.36
9 | C#C[C@]1(O)CC[C@H]2[C@@H]3CC[C@H]4Cc5nc6nc7ccccc7n6cc5C[C@]4(C)[C@H]3CC[C@@]21C | -23.3% (active) | -13.8 | -29.6 | -17.3 | -52.4 | -33.3
10 | COCC1CN(Cc2ccsc2)CC12CCNCC2 (stereo not given) | -8.14% (inactive) | -4.38 | -6.87 | -9.72 | -11.7 | -11.5
11 | CO[C@H]1C[C@H](O[C@H]2CC[C@]3(CO)[C@H]4CC[C@]5(C)[C@@H](C6=CC(=O)OC6)CC[C@]5(O)[C@@H]4CC[C@]3(O)C2)O[C@H](C)[C@H]1O | -8.57% (inactive) | -6.2 | -5.89 | -0.519 | -17.6 | -14.3
12 | CCC1c2cccn2-c2ccccc2CN1C(=O)Nc1cccc(C)c1C (stereo not given) | 2.68% (inactive) | -0.789 | 3.87 | -2.49 | -4.56 | 2.16
13 | CN(C)c1ccc(C2c3cccn3-c3ccccc3CN2C(=O)NCc2ccccc2)cc1 (stereo not given) | 0.57% (inactive) | 0.802 | 6.24 | -5.35 | -6.61 | -0.417
14 | COc1cccc(CC(=O)N2CCCCCC2CN2CCCC2)c1 (stereo not given) | 3.61% (inactive) | -1.59 | -5.27 | -5.48 | -4.35 | 0.866
15 | COC(=O)c1ccccc1NC(=O)N1Cc2ccccc2-n2cccc2C1c1ccccc1Cl (stereo not given) | 3.56% (inactive) | 11.4 | 3.31 | 5.36 | 0.178 | 5.41
